# Test results taken from the supplement of paper PMC8728848.
# The full list was thinned out, with the strongest signals kept by preference.
# Tests used:
# Assay in all cases: glycan array binding signal (z-score within array); higher = stronger binding
# Details in all cases: glycan notation: IUPAC condensed, linker removed
# [1] = molecular target: Fuc(a1-2)Gal(b1-3)[Fuc(a1-4)]GlcNAc(b1-3)[Fuc(a1-3)[Gal(b1-4)]GlcNAc(b1-6)]Gal(b1-4)Glc
# How it was run: (§1)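 Columns mapping to the same glycan were averaged after glycan names were converted to IUPAC-condensed notation. The data come from 3228 arrays in the Consortium for Functional Glycomics database, limited to those with an available protein sequence. Binding is reported as a within-array Z-score averaged across arrays of one protein sequence and across linkers.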
# [2] = molecular target: Fuc(a1-2)Gal(b1-4)[Fuc(a1-3)]GlcNAc(b1-2)[Fuc(a1-2)Gal(b1-4)[Fuc(a1-3)]GlcNAc(b1-4)]Man(a1-3)[Fuc(a1-2)Gal(b1-4)[Fuc(a1-3)]GlcNAc(b1-2)Man(a1-6)]Man(b1-4)GlcNAc(b1-4)GlcNAc
# How it was run: as §1
# [3] = molecular target: Fuc(a1-2)[Gal(a1-3)]Gal(b1-3)GlcNAc
# How it was run: as §1
# [4] = molecular target: Fuc(a1-2)[Gal(a1-3)]Gal(b1-4)[Fuc(a1-3)]Glc
# How it was run: as §1
# [5] = molecular target: Fuc(a1-2)[GalNAc(a1-3)]Gal(b1-3)GlcNAc(b1-2)Man(a1-3)[Fuc(a1-2)[GalNAc(a1-3)]Gal(b1-3)GlcNAc(b1-2)Man(a1-6)]Man(b1-4)GlcNAc(b1-4)GlcNAc
# How it was run: as §1
# [6] = molecular target: Fuc(a1-2)[GalNAc(a1-3)]Gal(b1-4)GlcNAc(b1-3)GalNAc
# How it was run: as §1
# [7] = molecular target: Fuc(a1-2)[GalNAc(a1-4)]Gal(b1-4)GlcNAc
# How it was run: as §1
# [8] = molecular target: Gal(b1-3)GalNAc(b1-4)[Neu5Ac(a2-3)]Gal(b1-4)Glc
# How it was run: as §1
# [9] = molecular target: Gal(b1-3)GlcNAc(b1-2)Man(a1-3)[Gal(b1-3)GlcNAc(b1-2)Man(a1-6)]Man(b1-4)GlcNAc(b1-4)[Fuc(a1-6)]GlcNAc
# How it was run: as §1
# [10] = molecular target: Gal(b1-3)GlcNAc(b1-2)Man(a1-3)[GlcNAc(b1-4)][Gal(b1-3)GlcNAc(b1-2)Man(a1-6)]Man(b1-4)GlcNAc(b1-4)GlcNAc
# How it was run: as §1
# Gal(b1-4)Glc6S = molecular target: Gal(b1-4)Glc6S
# How it was run: as §1
# [11] = molecular target: Gal(b1-4)GlcNAc(b1-2)Man(a1-3)[Gal(b1-4)GlcNAc(b1-2)Man(a1-6)]Man(b1-4)GlcNAc(b1-4)[Fuc(a1-6)]GlcNAc
# How it was run: as §1
# [12] = molecular target: Gal(b1-4)GlcNAc(b1-2)Man(a1-3)[Gal(b1-4)GlcNAc(b1-2)Man(a1-6)][Gal(b1-4)GlcNAc(b1-4)]Man(b1-4)GlcNAc(b1-4)[Fuc(a1-6)]GlcNAc
# How it was run: as §1
# [13] = molecular target: Gal(b1-4)GlcNAc(b1-3)Gal(b1-3)GalNAc
# How it was run: as §1
# [14] = molecular target: Gal(b1-4)GlcNAc(b1-3)Gal(b1-4)GlcNAc(b1-2)Man(a1-3)[Gal(b1-4)GlcNAc(b1-3)Gal(b1-4)GlcNAc(b1-2)Man(a1-6)]Man(b1-4)GlcNAc(b1-4)[Fuc(a1-6)]GlcNAc
# How it was run: as §1
# [15] = molecular target: Gal(b1-4)GlcNAc(b1-3)Gal(b1-4)GlcNAc(b1-3)Gal(b1-4)GlcNAc(b1-2)Man(a1-3)[Gal(b1-4)GlcNAc(b1-3)Gal(b1-4)GlcNAc(b1-3)Gal(b1-4)GlcNAc(b1-2)Man(a1-6)]Man(b1-4)GlcNAc(b1-4)[Fuc(a1-6)]GlcNAc
# How it was run: as §1
# [16] = molecular target: Gal(b1-4)GlcNAc(b1-3)Gal(b1-4)GlcNAc(b1-3)Gal(b1-4)GlcNAc(b1-3)Gal(b1-4)GlcNAc(b1-2)Man(a1-3)[Gal(b1-4)GlcNAc(b1-3)Gal(b1-4)GlcNAc(b1-3)Gal(b1-4)GlcNAc(b1-3)Gal(b1-4)GlcNAc(b1-2)Man(a1-6)]Man(b1-4)GlcNAc(b1-4)[Fuc(a1-6)]GlcNAc
# How it was run: as §1
# [17] = molecular target: Gal(b1-4)GlcNAc(b1-3)Gal(b1-4)GlcNAc(b1-3)Gal(b1-4)GlcNAc(b1-3)Gal(b1-4)GlcNAc(b1-3)Gal(b1-4)GlcNAc(b1-2)Man(a1-3)[Gal(b1-4)GlcNAc(b1-3)Gal(b1-4)GlcNAc(b1-3)Gal(b1-4)GlcNAc(b1-3)Gal(b1-4)GlcNAc(b1-3)Gal(b1-4)GlcNAc(b1-2)Man(a1-6)]Man(b1-4)GlcNAc(b1-4)[Fuc(a1-6)]GlcNAc
# How it was run: as §1
# [18] = molecular target: Gal(b1-4)GlcNAc(b1-3)Gal(b1-4)GlcNAc(b1-6)[Gal(b1-3)]GalNAc
# How it was run: as §1
# Gal3S(b1-4)GlcNAc = molecular target: Gal3S(b1-4)GlcNAc
# How it was run: as §1
# Gal6S(b1-3)GlcNAc6S = molecular target: Gal6S(b1-3)GlcNAc6S
# How it was run: as §1
# [19] = molecular target: GalNAc(b1-3)Gal(a1-6)Gal(b1-4)Glc
# How it was run: as §1
# GalNAc(b1-4)Gal(b1-4)Glc = molecular target: GalNAc(b1-4)Gal(b1-4)Glc
# How it was run: as §1
# GalNAc(b1-6)GalNAc = molecular target: GalNAc(b1-6)GalNAc
# How it was run: as §1
# GlcA(b1-6)Gal = molecular target: GlcA(b1-6)Gal
# How it was run: as §1
# [20] = molecular target: GlcNAc(a1-4)Gal(b1-4)GlcNAc(b1-3)Gal(b1-4)[Fuc(a1-3)]GlcNAc(b1-3)Gal(b1-4)[Fuc(a1-3)]GlcNAc
# How it was run: as §1
# [21] = molecular target: GlcNAc(b1-2)[GlcNAc(b1-4)]Man(a1-3)[GlcNAc(b1-2)Man(a1-6)]Man(b1-4)GlcNAc(b1-4)GlcNAc
# How it was run: as §1
# [22] = molecular target: GlcNAc(b1-2)[GlcNAc(b1-6)]Man(a1-6)[GlcNAc(b1-2)Man(a1-3)]Man(b1-4)GlcNAc(b1-4)[Fuc(a1-6)]GlcNAc
# How it was run: as §1
# GlcNAc(b1-3)Fuc = molecular target: GlcNAc(b1-3)Fuc
# How it was run: as §1
# GlcNAc(b1-3)Gal(b1-4)Glc = molecular target: GlcNAc(b1-3)Gal(b1-4)Glc
# How it was run: as §1
# [23] = molecular target: GlcNAc(b1-3)Gal(b1-4)GlcNAc(b1-2)Man(a1-3)[GlcNAc(b1-3)Gal(b1-4)GlcNAc(b1-2)Man(a1-6)]Man(b1-4)GlcNAc(b1-4)[Fuc(a1-6)]GlcNAc
# How it was run: as §1
# [24] = molecular target: GlcNAc(b1-3)Gal(b1-4)GlcNAc(b1-3)Gal(b1-4)GlcNAc(b1-2)Man(a1-3)[GlcNAc(b1-3)Gal(b1-4)GlcNAc(b1-3)Gal(b1-4)GlcNAc(b1-2)Man(a1-6)]Man(b1-4)GlcNAc(b1-4)[Fuc(a1-6)]GlcNAc
# How it was run: as §1
# [25] = molecular target: GlcNAc(b1-3)Gal(b1-4)GlcNAc(b1-3)Gal(b1-4)GlcNAc(b1-3)Gal(b1-4)GlcNAc(b1-2)Man(a1-3)[GlcNAc(b1-3)Gal(b1-4)GlcNAc(b1-3)Gal(b1-4)GlcNAc(b1-3)Gal(b1-4)GlcNAc(b1-2)Man(a1-6)]Man(b1-4)GlcNAc(b1-4)[Fuc(a1-6)]GlcNAc
# How it was run: as §1
# [26] = molecular target: GlcNAc(b1-3)Gal(b1-4)GlcNAc(b1-3)Gal(b1-4)GlcNAc(b1-3)Gal(b1-4)GlcNAc(b1-2)[GlcNAc(b1-3)Gal(b1-4)GlcNAc(b1-3)Gal(b1-4)GlcNAc(b1-3)Gal(b1-4)GlcNAc(b1-6)]Man(a1-6)[GlcNAc(b1-3)Gal(b1-4)GlcNAc(b1-3)Gal(b1-4)GlcNAc(b1-3)Gal(b1-4)GlcNAc(b1-2)Man(a1-3)]Man(b1-4)GlcNAc(b1-4)[Fuc(a1-6)]GlcNAc
# How it was run: as §1
# [27] = molecular target: GlcNAc(b1-3)Gal(b1-4)GlcNAc(b1-6)[Gal(b1-3)]GalNAc
# How it was run: as §1
# [28] = molecular target: GlcNAc(b1-4)GlcNAc(b1-4)GlcNAc(b1-4)GlcNAc(b1-4)GlcNAc(b1-4)GlcNAc
# How it was run: as §1
# [29] = molecular target: GlcNAc(b1-4)[GlcNAc(b1-6)]GalNAc
# How it was run: as §1
# [30] = molecular target: Man(a1-2)Man(a1-2)Man(a1-6)[Man(a1-3)]Man
# How it was run: as §1
# [31] = molecular target: Man(a1-3)[Man(a1-6)]Man(b1-4)GlcNAc(b1-4)[Fuc(a1-6)]GlcNAc
# How it was run: as §1
# Man(a1-6)Man = molecular target: Man(a1-6)Man
# How it was run: as §1
# [32] = molecular target: Neu5Ac(a2-3)Gal(b1-3)GlcNAc(b1-3)Gal(b1-3)GlcNAc
# How it was run: as §1
# Neu5Ac(a2-3)GalNAc = molecular target: Neu5Ac(a2-3)GalNAc
# How it was run: as §1
# [33] = molecular target: Neu5Ac(a2-6)Gal(b1-4)GlcNAc(b1-2)Man(a1-3)Man(b1-4)GlcNAc(b1-4)GlcNAc
# How it was run: as §1
# [34] = molecular target: Neu5Ac(a2-6)Gal(b1-4)GlcNAc(b1-2)Man(a1-3)[Man(a1-6)]Man(b1-4)GlcNAc(b1-4)GlcNAc
# How it was run: as §1
# [35] = molecular target: Neu5Ac(a2-6)Gal(b1-4)GlcNAc(b1-2)Man(a1-3)[Neu5Ac(a2-6)Gal(b1-4)GlcNAc(b1-2)Man(a1-6)]Man(b1-4)GlcNAc(b1-4)[Fuc(a1-6)]GlcNAc
# How it was run: as §1
# [36] = molecular target: Neu5Ac(a2-6)Gal(b1-4)GlcNAc(b1-3)Gal(b1-4)GlcNAc(b1-6)[Gal(b1-3)]GalNAc
# How it was run: as §1
binder,measurement,setting,value
"HML-Native (Hypnea musciformis), P84871 (protein) QKFCTLDIAPVCCQIVIGGGMYTAGNACMCEGFVSGVGRCENPKECPCTREAQIPSCCSSRWGLVSVTGKCACDCLGGTVAFPEPCPSPY",glycan array binding signal (z-score),[1],-0.188
same,glycan array binding signal (z-score),[2],-0.059
same,glycan array binding signal (z-score),[3],-0.211
same,glycan array binding signal (z-score),[4],-0.283
same,glycan array binding signal (z-score),[5],-0.093
same,glycan array binding signal (z-score),[6],-0.302
same,glycan array binding signal (z-score),[7],-0.162
same,glycan array binding signal (z-score),[8],-0.318
same,glycan array binding signal (z-score),[9],5.16
same,glycan array binding signal (z-score),[10],-0.276
same,glycan array binding signal (z-score),Gal(b1-4)Glc6S,-0.313
same,glycan array binding signal (z-score),[11],5.65
same,glycan array binding signal (z-score),[12],1.48
same,glycan array binding signal (z-score),[13],-0.238
same,glycan array binding signal (z-score),[14],5.52
same,glycan array binding signal (z-score),[15],4.93
same,glycan array binding signal (z-score),[16],4.9
same,glycan array binding signal (z-score),[17],4.8
same,glycan array binding signal (z-score),[18],-0.192
same,glycan array binding signal (z-score),Gal3S(b1-4)GlcNAc,-0.233
same,glycan array binding signal (z-score),Gal6S(b1-3)GlcNAc6S,-0.323
same,glycan array binding signal (z-score),[19],-0.345
same,glycan array binding signal (z-score),GalNAc(b1-4)Gal(b1-4)Glc,-0.252
same,glycan array binding signal (z-score),GalNAc(b1-6)GalNAc,-0.284
same,glycan array binding signal (z-score),GlcA(b1-6)Gal,-0.241
same,glycan array binding signal (z-score),[20],0.641
same,glycan array binding signal (z-score),[21],-0.307
same,glycan array binding signal (z-score),[22],4.99
same,glycan array binding signal (z-score),GlcNAc(b1-3)Fuc,-0.11
same,glycan array binding signal (z-score),GlcNAc(b1-3)Gal(b1-4)Glc,-0.205
same,glycan array binding signal (z-score),[23],5.62
same,glycan array binding signal (z-score),[24],5.5
same,glycan array binding signal (z-score),[25],5.16
same,glycan array binding signal (z-score),[26],1.38
same,glycan array binding signal (z-score),[27],-0.272
same,glycan array binding signal (z-score),[28],-0.197
same,glycan array binding signal (z-score),[29],-0.239
same,glycan array binding signal (z-score),[30],-0.005
same,glycan array binding signal (z-score),[31],5.72
same,glycan array binding signal (z-score),Man(a1-6)Man,-0.3
same,glycan array binding signal (z-score),[32],-0.295
same,glycan array binding signal (z-score),Neu5Ac(a2-3)GalNAc,-0.258
same,glycan array binding signal (z-score),[33],-0.157
same,glycan array binding signal (z-score),[34],-0.166
same,glycan array binding signal (z-score),[35],5.65
same,glycan array binding signal (z-score),[36],-0.205
